# Laboratory results published in paper PMC4336329 (PLoS ONE, 2015).
# Among all 310,000 compounds or so, about 14,000 (4.5%) showed an effect of 50% or more. Effects have a minus sign here. The sample holds strong results, similar compounds and a random draw of the others, so the mix is not that of the screen.
# Molecular target: human ether-à-go-go-related gene (hERG) potassium channel (human, UniProt Q12809)
# Experiment: primary screen, population patch clamp on CHO cells stably expressing hERG; higher = less effect of the substance
# 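Further: peak tail current of the secondary pulse compared with the same well before compound.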
# Chain of human ether-à-go-go-related gene (hERG) potassium channel (Q12809 whole entry, looked up): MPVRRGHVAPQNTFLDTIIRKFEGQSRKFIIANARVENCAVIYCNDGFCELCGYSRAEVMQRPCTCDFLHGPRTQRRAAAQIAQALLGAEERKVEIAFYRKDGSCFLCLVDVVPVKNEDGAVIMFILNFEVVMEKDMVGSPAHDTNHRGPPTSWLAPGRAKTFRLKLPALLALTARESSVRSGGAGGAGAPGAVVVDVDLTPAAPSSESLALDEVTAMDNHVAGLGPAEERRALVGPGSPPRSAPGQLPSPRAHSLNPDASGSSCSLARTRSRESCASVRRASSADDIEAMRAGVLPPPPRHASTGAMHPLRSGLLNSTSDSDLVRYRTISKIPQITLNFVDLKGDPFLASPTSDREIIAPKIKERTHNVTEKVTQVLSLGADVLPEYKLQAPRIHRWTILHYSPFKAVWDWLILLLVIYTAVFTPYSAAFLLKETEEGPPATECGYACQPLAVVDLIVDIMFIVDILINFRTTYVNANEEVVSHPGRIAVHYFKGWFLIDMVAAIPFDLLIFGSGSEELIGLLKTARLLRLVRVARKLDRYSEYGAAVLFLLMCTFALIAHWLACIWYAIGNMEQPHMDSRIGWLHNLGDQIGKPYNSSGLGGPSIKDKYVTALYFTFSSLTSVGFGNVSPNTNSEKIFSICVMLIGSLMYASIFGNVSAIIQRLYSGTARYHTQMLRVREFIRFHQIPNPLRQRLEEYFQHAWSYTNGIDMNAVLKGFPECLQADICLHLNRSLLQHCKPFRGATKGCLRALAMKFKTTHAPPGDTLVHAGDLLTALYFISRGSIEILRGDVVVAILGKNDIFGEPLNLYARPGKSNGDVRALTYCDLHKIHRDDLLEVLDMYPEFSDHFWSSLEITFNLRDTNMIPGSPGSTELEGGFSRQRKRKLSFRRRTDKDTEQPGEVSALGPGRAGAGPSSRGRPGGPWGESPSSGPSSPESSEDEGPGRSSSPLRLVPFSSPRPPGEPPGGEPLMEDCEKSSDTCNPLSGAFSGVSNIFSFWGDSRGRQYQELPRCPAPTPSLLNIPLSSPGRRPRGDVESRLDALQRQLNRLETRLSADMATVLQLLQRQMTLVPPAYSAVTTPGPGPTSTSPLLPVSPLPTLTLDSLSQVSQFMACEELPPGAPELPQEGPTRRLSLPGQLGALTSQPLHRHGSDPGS
row,Compound,"hERG current change (%, negative = inhibition) at 10uM"
1,Cc1ccc(C(=O)N/C(=C/c2ccc(-c3cccc([N+](=O)[O-])c3)o2)C(=O)NC(C)(C)C)cc1,-21.9%
2,O=C(NNC(=S)NC(=O)c1ccccc1[N+](=O)[O-])c1ccccc1Cl,6.38%
3,CCOc1ccc(C(=O)COC(=O)Cn2cnc3c2c(=O)n(C)c(=O)n3C)cc1,-13.5%
4,c1ccc2c(c1)OCCOCCOCCOCCOCCOc1ccccc1OCCOCCOCCO2,-59.2%
5,CS(=O)(=O)Nc1ccc(C2=NN(S(C)(=O)=O)C(c3cccs3)C2)cc1 (centres unmarked),-49%
6,Cc1nn(Cc2ccc(F)cc2Cl)c(C)c1[N+](=O)[O-],-1.01%
7,CSc1ccc(S(=O)(=O)NCC(=O)OCC(=O)NCCc2ccccc2)cc1[N+](=O)[O-],9.18%
8,CCCCNCCOCCOc1ccc(C)cc1Br.O=C(O)C(=O)O,-32.1%
9,CC(=O)NCCn1c(SCC(=O)c2ccc(Cl)cc2)nc2ccccc2c1=O,-4.33%
10,O=C(CSc1nnc(C2CC2)n1C1CC1)Nc1cccc(Br)c1,-75.1%
11,COc1ccccc1CNc1ncc(-c2ccc(F)cc2)n1C.O=C(O)C(=O)O,-62%
12,CC1CC(C)CN(CC(=O)Nc2ccc(S(N)(=O)=O)cc2)C1 (centres unmarked),13.7%
13,CC(=O)c1ccc(S(=O)(=O)NC2CC(=O)N(c3ccc4c(c3)OCCO4)C2)cc1 (centres unmarked),5.79%
14,O=C(CNCc1ccncc1)Nc1cc(S(=O)(=O)N2CCCCC2)ccc1Cl,-63.9%
15,COCCn1c(SCC(=O)OCc2ccccc2)nc2c1c(=O)[nH]c(=O)n2C,-25.6%
16,Cc1ccc(NC(=O)CSc2nc(=O)n(CCCN3CCOCC3)c3c2CCCC3)c(C)c1,-36.7%
17,COc1cc2c(cc1OC)C(C(=O)N1CCN(c3ccccn3)CC1)C(c1cccs1)N(C)C2=O (centres unmarked),-38%
18,O=C(c1cccc(-n2cnnn2)c1)N1CCOCC1,-8.49%
19,CC1(C)CC(N2CCCC2)=CC(=[N+]2CCCCC2)C1.[I-],3.58%
20,CC1(C)Cc2c(cnn2-c2ccc(F)cc2)C(NC(=O)CCCN2CCCCC2=O)C1 (centres unmarked),2.89%
21,CCN(CC1CCCN(CCc2cccc(OC)c2)C1)C(=O)c1ccoc1 (centres unmarked),-70.7%
22,CN(C)CCCNC(=O)c1cc(C(=O)c2cccc(Cl)c2Cl)c[nH]1,-51%
23,COC(=O)N/N=C\c1ccc(-c2cc(Cl)c(Cl)cc2Cl)o1,-1.58%

row,Compound,"hERG current change (%, negative = inhibition) at 10uM"
1,OCC1(Cc2ccccc2)CCCN(Cc2ccc3c(c2)OCCO3)C1 (centres unmarked),-24.6%
2,O=C(c1sc2ccccc2c1Cl)N1CCN(CCc2ccccn2)CC1,-60.5%
3,COc1ccc(NC(=O)Nc2nc3c(s2)CCCC3)cc1,-26.8%
4,CC/C(=N/NC(=O)CCC(=O)Nc1ccccc1OC)c1ccccc1,-1.67%
5,O=C(N/N=C/c1cccnc1)C1CC1(c1ccccc1)c1ccccc1 (centres unmarked),-55.6%
6,CCOc1ccccc1OCCC(=O)OCC(=O)c1ccc[nH]1,-16.2%
7,c1ccc(-n2cccc2)c(N2CCCCC2)c1,3.76%
8,COc1ccc(N=Cc2c(O)n(Cc3ccccc3)c(=S)[nH]c2=O)c(OC)c1,-1.29%
9,COc1ccc(C(=O)NCCCSc2ccccc2)cc1F,8.32%
10,O=C(c1ccccc1)c1coc2ccc(O)c(Cl)c12,-10.9%
11,O=C(c1cc(-c2ccccc2)on1)N1CCCC1,9.39%
12,OC(CNCc1ccco1)Cn1c2ccc(Br)cc2c2cc(Br)ccc21 (centres unmarked),-0.0278%
13,CC(C)c1nnc(NC(=O)C2CCCN2S(=O)(=O)c2ccc(Cl)cc2)s1 (centres unmarked),7.71%
14,CC(C(=O)Nc1ncn[nH]1)N1C(=O)c2ccccc2C1=O (centres unmarked),17.4%
15,Cc1cc(Cl)c2oc(C(=O)N3CCN(c4ccncc4)CC3)c(C)c2c1,-75.9%
16,COc1ccccc1OCc1ccc(C(=O)c2ccccc2)cc1,17.1%
17,COc1ccc(C2(C(=O)Nc3ccc(C(=O)O)cc3)CCOCC2)cc1,9.95%
18,O=C(c1ccc2c(c1)OCCO2)C1CCN(C(=O)c2ccc(F)cc2)CC1,-13%
19,Cc1onc(-c2ccccc2)c1C(=O)NC(C)c1ccc2c(c1)OCO2 (centres unmarked),27.7%
20,Cc1cc(OCC(=O)OCC(=O)NC2CCCCC2C)ccc1Cl (centres unmarked),0.466%
21,COCCNC(=O)CN(C(=O)CCC(=O)Nc1ccccn1)c1ccc(C)c(C)c1,16%
22,CCOc1ccc(CN(C)CC(=O)c2c(N)n(Cc3ccccc3)c(=O)n(CC)c2=O)cc1OC,-75.5%
23,O=C(CCN1C(=O)c2ccccc2S1(=O)=O)N1CCN(c2ccccc2F)CC1,-5.02%

row,Compound,"hERG current change (%, negative = inhibition) at 10uM"
1,CN(Cc1ccccc1)C1=CC(=[N+]2CCCC2)CC(C)(C)C1.[I-],-55.4%
2,Cc1cc(C(=O)OCC(=O)Nc2cccc(F)c2)c(C)n1C1CC1,-2.59%
3,COc1cc(C)c(CN2CCC(n3nccc3NC(=O)C3CCOC3)CC2)cc1C (centres unmarked),-18.2%
4,CC1CCN(S(=O)(=O)c2cccc(C(=O)Nc3ccccn3)c2)CC1,-22.1%
5,Cc1ccc(NC(=O)CSc2nc3ccccc3c3nc(CCn4cncc4C)nn23)c(C)c1,2.77%
6,CCC(=O)N1CCc2cc(S(=O)(=O)CCC(=O)NCCc3ccc(OC)c(OC)c3)ccc21,-0.229%
7,COc1ccc(S(=O)(=O)N2CCN(C/C=C/c3ccccc3)CC2)cc1NC(C)=O,-77.9%
8,O=C(N/N=C/c1c[nH]c2ccccc12)C1CC1c1ccccc1 (centres unmarked),-4.47%
9,Cc1ccc(S(=O)(=O)NCCC(=O)N2CCC(C(N)=O)CC2)cc1C,-6.54%
10,O=C(NC1CC2CCCC(C1)N2S(=O)(=O)c1ccccc1)C1CCCCC1 (centres unmarked),-2.61%
11,CCn1cc(C(=O)NCC2CCCO2)c(=O)c2cc(S(=O)(=O)N3CCCCCC3)ccc21 (centres unmarked),-51.3%
12,Cc1ccc2c(c1)C1CN(C)CCC1N2C(=S)NC(=O)c1ccc(Cl)cc1Cl (centres unmarked),-71%
13,Cc1cc(C(=O)Nc2cc(C(F)(F)F)ccc2N2CCOCC2)no1,5.97%
14,CCCCCCCCCCOC(=O)Cn1c(COc2ccccc2OC)[n+](C)c2ccccc21.[Cl-],-77.3%
15,Cc1cc(=O)oc2c1ccc1ccccc12,18.7%
16,Cc1cccc(CC(=O)Nc2c3c(nn2-c2cccc(Cl)c2)CS(=O)C3)c1 (centres unmarked),6.32%
17,CCOc1ccccc1NC(=O)C1CCCCN1S(=O)(=O)c1ccc(F)cc1 (centres unmarked),-2.26%
18,Cc1ccc2[nH]c(=O)c3cc(C(=O)NCC4CCCO4)sc3c2c1 (centres unmarked),-3.5%
19,O=C(Nc1ccc(Cl)cc1)c1cccnc1N1CCCCC1,-13.3%
20,COC(=O)c1cc(Nc2cc(C)c3ccc(O)cc3n2)cc(C(=O)OC)c1,6.58%
21,Cc1ccc(S(=O)(=O)Cn2nnnc2C(CC(C)C)N2CCC(C(N)=O)CC2)cc1 (centres unmarked),-12.2%
22,COc1ccccc1CCNC(=O)C1CCN(C(=O)/C=C/c2ccccc2)CC1,-13.8%
23,CCn1cc(CN2CCC(n3nccc3NC(=O)c3ccccc3OC)CC2)cn1,-71.4%

row,Compound,"hERG current change (%, negative = inhibition) at 10uM"
1,CCOC(=O)C1=C(COC(=O)CCOc2ccccc2C)NC(=O)NC1C (centres unmarked),-28.4%
2,COc1ccc(Nc2cc(C)c3ccccc3n2)cc1,4.57%
3,COC(=O)C(Cc1ccccc1)OS(N)(=O)=O (centres unmarked),16.1%
4,COc1ccccc1NC(=O)Nc1nn(C)c2cccc(N(C)C)c12,11%
5,O=C(Oc1ccc(N2C(=O)C3C4CCC(C4)C3C2=O)cc1)c1ccco1 (centres unmarked),13.2%
6,COc1ccc(-n2c(Cc3cccn3C)nnc2SCC(=O)Nc2ccc(C)cc2)cc1,-26.4%
7,Cc1cccc(Nc2ccc(C(=O)N3CCOCC3)cn2)c1,10.7%
8,COc1ccc(-c2c[n+](CC(=O)N3c4ccccc4Sc4ccccc43)c3n2CCC3)cc1.[Cl-],-38.2%
9,O=C1CSc2ccccc2N1Cc1ccc(F)cc1,-38.4%
10,N#Cc1ccc(C23CC4(C2)[C@H](CN(P(=O)(c2ccccc2)c2ccccc2)[C@@H]4c2ccccc2)C3c2ccc(Cl)nc2)cc1 (some centres unmarked),-8%
11,O=C(c1cc(-c2ccccc2)on1)N1CCN(Cc2ccc3c(c2)OCO3)CC1,-50.1%
12,Cc1cccc2sc(N(CCCN(C)C)C(=O)CCc3ccccc3)nc12.Cl,-54.1%
13,Cc1ccc(S(=O)(=O)N(C)C)cc1NC(=O)C(C)OC(=O)C1CCCC1 (centres unmarked),-61.2%
14,O=C(O)c1ccc(N/N=C/c2ccc(OC(=O)c3cccc(Cl)c3)cc2)cc1,-9.22%
15,COc1ccc2c(C(=O)c3ccc(C)cc3)n(CCC(N)=O)[n+]([O-])c2c1,-6.56%
16,O=S(=O)(c1ccc(-n2cnnn2)cc1)N1CCN(c2ccccc2F)CC1,-3.2%
17,COC(=O)Cn1cc(C(=O)C2CC2)c2ccccc21,2.2%
18,OC(CN1CCN(Cc2ccccc2)CC1)c1ccc(Br)cc1 (centres unmarked),-67.9%
19,CC(OC(=O)C1CCC(=O)N1)C(=O)Nc1cc(Cl)cc(Cl)c1 (centres unmarked),2.72%
20,COCCn1c(SCC(=O)N2CCC(C)CC2)nc2c([nH]c3ccccc32)c1=O,-19.8%
21,COc1cc(C(CCN2CCCCC2)c2c(OC)cc(OC)c3c(C)cc(=O)oc23)cc(OC)c1OC (centres unmarked),-99.6%
22,COc1cccc(N2CCN(CC(=O)NCc3cccs3)CC2)c1,-3.18%
23,CC(NC(=O)Cn1cc2c(n1)CCCCC2)c1ccccc1 (centres unmarked),1.69%
